Laboratory results reported in the supplement of paper PMC3545927.
Some of the results follow. How many sequences the whole screen found active is unknown.

Target: furin, P09958
Assay: furin cleavage Z-score vs untreated control; higher = more cleavage, active = 3.5 or more, inactive = 1 or less, 8 variable residues between constant flanks
Summary of the method: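 The cleavage Z-score is the log read count relative to furin-free reactions, lowess-adjusted and scaled by median absolute deviation. Counts came from sequencing DNA released from bead-bound 8-mer peptide–cDNA fusions after digestion with purified furin for 7.5, 15 or 30 min.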
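Note: purified furin at 1:10 enzyme:substrate in 50 mM HEPES pH 7.5.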

Chain of furin, P09958 (P09958 whole entry): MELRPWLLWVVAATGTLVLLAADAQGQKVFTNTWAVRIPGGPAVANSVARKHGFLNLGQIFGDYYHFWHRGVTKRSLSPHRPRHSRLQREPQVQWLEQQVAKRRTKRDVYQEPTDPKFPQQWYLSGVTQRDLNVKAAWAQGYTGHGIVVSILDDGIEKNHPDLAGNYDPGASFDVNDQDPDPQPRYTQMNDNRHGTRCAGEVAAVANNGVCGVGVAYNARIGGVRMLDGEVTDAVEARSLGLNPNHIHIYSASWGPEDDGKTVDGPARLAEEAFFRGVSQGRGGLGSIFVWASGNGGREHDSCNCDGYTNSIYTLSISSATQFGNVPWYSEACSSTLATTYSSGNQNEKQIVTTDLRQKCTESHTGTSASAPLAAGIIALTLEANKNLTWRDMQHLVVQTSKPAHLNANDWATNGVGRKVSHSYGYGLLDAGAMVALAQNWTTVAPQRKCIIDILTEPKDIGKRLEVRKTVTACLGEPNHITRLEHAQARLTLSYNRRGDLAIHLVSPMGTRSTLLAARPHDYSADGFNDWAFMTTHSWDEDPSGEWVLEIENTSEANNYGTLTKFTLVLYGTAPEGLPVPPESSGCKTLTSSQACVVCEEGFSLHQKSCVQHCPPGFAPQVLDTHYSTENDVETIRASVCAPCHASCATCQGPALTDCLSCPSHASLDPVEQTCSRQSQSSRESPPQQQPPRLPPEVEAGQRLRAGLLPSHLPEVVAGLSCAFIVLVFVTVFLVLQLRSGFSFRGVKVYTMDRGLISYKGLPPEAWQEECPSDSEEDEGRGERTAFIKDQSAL

Sequence | furin cleavage Z-score (7.5 min) | furin cleavage Z-score (15 min) | furin cleavage Z-score (30 min)
CAEQTTPCSGAGNASASA [HC1982] | -1.3 (inactive) | -0.293 (inactive) | 0.257 (inactive)
CASPLLLTTTAGNASASA [HC492] | -0.516 (inactive) | -0.474 (inactive) | -1.67 (inactive)
CAESVVCCSMAGNASASA [HC2137] | -0.35 (inactive) | -0.242 (inactive) | -0.275 (inactive)
CAEEEVPCHRAGNASASA [HC2452] | -0.0801 (inactive) | -0.749 (inactive) | -0.159 (inactive)
CADAVILLMCAGNASASA [HC596] | -0.491 (inactive) | 1.35 | 0.744 (inactive)
CAREKRSEYSAGNASASA [FS-1852] | 3.09 | 3.81 (active) | 3.2
CAREKRLLYSAGNASASA [FS-3218] | -0.25 (inactive) | 0.302 (inactive) | -0.105 (inactive)
CALLCRHKRKAGNASASA [FS-1359] | 7.93 (active) | 9.24 (active) | 8.25 (active)
CAIEFRHKRKAGNASASA [FS-1535] | -1.35 (inactive) | 1.39 | 3.89 (active)
CARGPRGKGKAGNASASA [FS-1893] | -0.459 (inactive) | -0.333 (inactive) | -2.1 (inactive)
CATIMAKNEVAGNASASA [HC1439] | 1.57 | 1.43 | 0.513 (inactive)
CAEVVASTWVAGNASASA [HC121] | 1.23 | 1.63 | -0.233 (inactive)
CAMGGNITRVAGNASASA [HC1279] | -0.69 (inactive) | 2.32 | 0.434 (inactive)
CAKFHRNRRVAGNASASA [FS-38] | 1.89 | 4.04 (active) | 2.3
CAYGGRNRRVAGNASASA [FS-151] | 2 | 3.67 (active) | 4.5 (active)
CAVPCVREGNAGNASASA [HC274] | -0.737 (inactive) | -0.519 (inactive) | -1.84 (inactive)
CAGVNYATGNAGNASASA [HC241] | 1.48 | 0.396 (inactive) | -0.36 (inactive)
CAWREVPCHRAGNASASA [HC2428] | 0.368 (inactive) | 0.114 (inactive) | 0.301 (inactive)
CARLPRATGNAGNASASA [FS-2571] | 5 (active) | 5.67 (active) | 4.58 (active)
CARLPRDCTRAGNASASA [FS-1742] | 5.34 (active) | 4.96 (active) | 5.25 (active)
CARLRRMNGNAGNASASA [FS-2994] | -0.28 (inactive) | -1.18 (inactive) | -0.557 (inactive)
CARLARTCGRAGNASASA [FS-2985] | -1.25 (inactive) | 0.197 (inactive) | -0.432 (inactive)
CAVVCCCMSYAGNASASA [HC114] | -0.592 (inactive) | -1.78 (inactive) | -0.879 (inactive)
CAENLPYLVAAGNASASA [HC951] | 0.645 (inactive) | -0.626 (inactive) | -0.719 (inactive)
CARKRRGYSEAGNASASA [FS-2566] | 2.94 | 5.38 (active) | 4.72 (active)
CARKRKKKEEAGNASASA [FS-2697] | 0.247 (inactive) | -0.542 (inactive) | 0.0983 (inactive)
CARKNRSRIPAGNASASA [FS-1732] | 0.169 (inactive) | -0.807 (inactive) | 1.17
CARKRRAAIPAGNASASA [FS-2970] | 8.75 (active) | 10.1 (active) | 9.65 (active)
CARKRRMQEEAGNASASA [FS-2349] | 1.31 | 4.08 (active) | 2.78
CARKRRHHKEAGNASASA [FS-2699] | 2.57 | 3.84 (active) | 4.3 (active)
